Rows were chosen to be rich in hits. Some 2.5% of all compounds tested hit in one or more screens of this group.
PTAP-TSG101 blk: blocks PTAP binding to human TSG101, validation. AID 1347069. 44,000 tested, under 10 active. Q99816. Potency, µM (doses to about 115 µM), most hits filed as inhibitors. Fluorescence polarization, FITC-PTAP peptide/Tsg101, 20 min; note: potency is the fitted concentration of half-maximal effect; 0% is about no effect
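Fluorescence polarization: Tsg101 binding domain (10 uM final) in 10 mM HEPES pH 7.5, 0.15 M NaCl, 0.01% Tween 20, 3 mM EDTA, 0.1 mM TCEP; compounds pinned; FITC-PTAP peptide 50 nM final; 20 min, r.t.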
NTMT1 inh: NTMT1 methyltransferase inhibition; Q9BV86; NTMT1 MTase-Glo SAH luminescence, purified enzyme; Potency, µM (highest dose often 114 µM), inactives show top-dose activity change, negative = inhibition, actives largely listed as inhibitors; hit rate 2.5% among 59,000; AID 1645870;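 note: potency is the fitted concentration of half-maximal effect; plate controls were DMSO vehicle for no effect and no enzyme for full effect; nearly all actives have a fitted effect of over 65% in size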
Target sequence (Q9BV86 whole entry, looked up): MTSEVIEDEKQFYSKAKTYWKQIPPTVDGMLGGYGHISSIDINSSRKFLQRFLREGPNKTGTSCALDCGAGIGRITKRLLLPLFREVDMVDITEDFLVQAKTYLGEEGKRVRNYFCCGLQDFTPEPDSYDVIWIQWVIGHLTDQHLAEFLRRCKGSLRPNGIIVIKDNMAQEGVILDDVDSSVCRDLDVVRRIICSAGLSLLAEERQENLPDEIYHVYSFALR
HTT promoter inh: inhibits huntingtin promoter activity; HEK293 HTT promoter firefly luciferase reporter, 24 h; Potency, µM (doses to about 57.5 µM), for inactives: top-dose activity change, negative = inhibition, actives largely listed as inhibitors; hit rate 0.93% among 48,000; AID 1508623; note: potency is the fitted concentration of half-maximal effect; nearly all actives have a fitted effect of over 50% in size
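HEK293 luciferase promoter-reporter cells (2,500/well) plated 24 h, then compounds added at up to 57.5 uM final for 24 h at 37 °C. Firefly luminescence by Dual-Glo, normalized to vehicle (0%) and zero RLU (-100%).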
GALK inhibitor: GALK (human) enzyme inhibition | P51570 | Potency, µM (highest dose often 57.5 µM), inactives show at the top dose activity, negative = inhibition, most hits filed as inhibitors | 44,000 tested, under 10 active | recombinant GALK, Kinase-Glo ATP luminescence, 1 h | AID 1347072;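 note: plate controls were full GALK reaction for no effect and reaction lacking GALK for full effect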
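Luminescent ATP-depletion readout (Kinase-Glo Plus, 10 min) after 1 h RT reaction of 5 nM GALK, 35 uM ATP, 100 uM galactose, pH 8.0 HEPES buffer. Decreased kinase activity scored as inhibition.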
OvCa metastasis: blocks SKOV3ip1 adhesion and invasion in omental model; SKOV3ip1-GFP adhesion/invasion on 3D omental model, fluorescence; Potency, µM (doses to about 45.8 µM), without a hit: at the top dose activity change, negative = inhibition, usual class: inhibitors; hit rate 0.1% among 46,000;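 note: potency is the fitted concentration of half-maximal effect; plate controls were DMSO wells for no effect and tomatine positive control wells for full effect; nearly all actives have a fitted effect of over 65% in size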
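Primary human omental fibroblast/mesothelial 3D culture pre-formed 48 h. SKOV3ip1-GFP cells added with compounds (0.36-46 umol/L), incubated 2 h RT/16 h 37 C, fixed; GFP cells quantified at 488/509 nm.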
HTT-AS act: HTT-AS promoter activation. hit rate 0.24% among 48,000. AID 1508624. Potency, µM (doses to about 57.5 µM), for inactives: top-dose activity change, positive = activation, most hits filed as activators. HEK293 HTT-AS promoter firefly luciferase reporter, 24 h; response scale: percent change from vehicle, -100% = no light; note: potency is the fitted concentration of half-maximal effect; nearly all actives have a fitted effect of over 55% in size
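HEK293 Fluc reporter, 2,500 cells/well, 24 h pre-culture; cpds up to 57.5 uM final, 24 h 37 degrees C; Dual-Glo, 10 min RT; normalized vehicle = 0%, zero RLU = -100%.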
* = called active by the depositor; i = inactive; ? = inconclusive; . = no result shown; ! = repeats disagree; [ ] = dose if it differs, or a comment. Calls come from the whole dose curve; as a rule, active = well fitted curve in the direction sought with a large enough effect; inconclusive = small, poorly fitted or top-dose-only effect, or another doubt; inactive = no such curve, though single readings can be large; an effect the other way counts as inactive or inconclusive.

SMILES | PTAP-TSG101 blk | NTMT1 inh | HTT promoter inh | GALK inhibitor | OvCa metastasis | HTT-AS act
Cc1cn2c(N)c(Cl)cc(C(=O)NCC3CCN(CC(C)C)CC3)c2n1 | . | 0.7%[57.5 µM] | . | . | . | .
Cc1ccc(NC(=O)c2cccn2-c2nnc(N3CCCCC3)s2)cc1Cl | i | 79.4µM* | -18.2% | -1.2% | 5.7% | -15.7%
Nc1ncnc2c1ncn2[C@@H]1O[C@H](CO)[C@@H](O)[C@@H]1O | . | -9.1% | 0.2% | . | -28.8% | -3.1%
NC(=O)/C(=C/n1cnc(-c2cc(C(F)(F)F)cc(C(F)(F)F)c2)n1)c1cncnc1 | . | -3.6% | . | . | . | .
CC(C)(O)c1ccc2c(c1)C(=O)C[C@H]1[C@](C)(C(=O)O)CCC[C@]21C | . | 13.7%[29.8 µM] | . | . | . | .
Cc1ccc(CNC(=O)C(=O)NCC(c2cccnc2)N2CCN(c3ccccc3F)CC2)cc1 (configuration not stated) | i | 5.1% | 14.1µM* | 0.1% | 16.1% | -48.2%
O=C([C@@H](Cc1ccc(O[S+](=O)([O-])c2cccnc2)cc1)N[S+](=O)([O-])c1cccc2cccnc12)N1CCN(c2ccccc2)CC1 | . | 5.5% | . | . | . | .
CC(C)(C)C1CCc2c(sc(NC(=O)CCC(=O)O)c2C(=O)Nc2ccccc2C(F)(F)F)C1 (configuration not stated) | i | 44.7µM* | ? | -0.9% | i | -54.5%
Cc1cc(-c2cc(O)ccc2Cl)cc2nnc(Nc3ccc(OCCN4CCCC4)cc3)nc12 | . | 20µM* | . | . | . | .
CC[C@H](c1ccc(O)cc1)[C@@H](CC)c1ccc(O)cc1 | . | 11.2µM* | -17.4% | . | . | -28.3%
Cc1cc(-c2nnc3n2CCCCC3)c(C)n1-c1cccc2ccccc12 | . | 8.5% | . | . | . | .
CCN(CC)CCOc1ccc(C(=C(Cl)c2ccccc2)c2ccccc2)cc1 | . | -24.6%[57.5 µM] | -9.3% | . | 3.7% | 24.3µM*
C=CCCN1CCC2(CC1)CN(C(=O)c1c(F)cccc1F)c1ccc(Cl)cc12 | . | 4.6%[57.5 µM] | . | . | . | .
Cc1cccc(-c2nc3c(cnn3-c3ccccc3)c(=O)n2-c2ccc(Br)cc2)c1 | i | 89.1µM* | -6.5% | -1.4% | -12.0% | 9.3%
N[C@@H]1CCN(c2cnc3c(O)ccc(C(=O)O)c3c2)C1 | . | 11.4% | . | . | . | .
Nc1ncnc2c1c(I)cn2C1OC(CO)C(O)C1O (configuration not stated) | . | 1.41µM* | . | . | . | .
Cc1ccc(Cl)cc1N(CC(=O)Nc1c(F)cccc1F)S(C)(=O)=O | . | -5.1%[57.5 µM] | . | . | . | .
O=C(Nc1ccc(F)cc1F)N1CCN(c2ccc(Cl)c(Cl)c2)CC1 | i | 0.6% | ? | -2.3% | -28.9% | -28.3%
O=C(c1ccc(OC(F)F)c(C#Cc2ccccn2)c1)N1Cc2cccnc2C1 | . | 2.2%[57.5 µM] | . | . | . | .
Cc1cc(=O)c2c(O)c3c(O)cc(=O)c4c3c3c(cc(O)c1c23)C(C)(C)C=4O | . | 3.55µM*! | -8.1% | . | -2.9% | -11.9%
Cc1cc(NS(=O)(=O)c2ccc(N(C)C(=O)Cc3ccc(Cl)c(Cl)c3)cc2)no1 | . | -7.7% | . | . | . | .
CN(C)c1ccc(C(CNS(=O)(=O)c2ccc(F)cc2)N2CCCC2)cc1 (configuration not stated) | i | 89.1µM* | 0.6% | 3.9% | ? | -4.4%
Cc1ccc(-c2nc(NC(=O)CSc3cc(C)c4ccccc4n3)ns2)cc1 | i | 39.8µM* | 1.5% | 0.0% | -2.7% | -2.6%
Cc1cc(=O)n(CC(=O)N2CCN(c3ccccc3F)CC2)c2c1c(C)nn2C | i | -4.2% | 20µM* | 2.0% | -8.0% | -54.2%
COCCNc1cc(NC(=O)N2CCCc3cc(CN4CCN(C)CC4=O)c(C=O)nc32)ncc1C#N | . | 19.9%[29.8 µM] | . | . | . | .
CCCCCCCCCCCCCC[N+](C)(C)Cc1ccccc1 | . | 50.1µM* | ? | . | . | -39.8%
CCCCOC(=O)c1cccc(NC(=O)c2cc3ccccc3o2)c1 | i | 1.0% | 10µM* | 0.3% | -25.1% | -52.4%
O=C(Nc1cccc(C(F)(F)F)c1)c1cc(-c2ccc(Cl)cc2)on1 | i | 7.8% | -5.7% | 5.6% | 16.6% | -7.8%
O=c1cc(-c2ccc(O)c(O)c2)oc2cc(O)cc(O)c12 | . | 31.6µM*! | 48.3% | . | -13.0% | ?
